These results are taken from PubChem BioAssay AID720513 (Broad Institute, 2013).

SMILES strings stand for the structures. The campaign covered roughly 2,100 compounds. About 480 (23%) were called active. Not shown: some 5% with an inconclusive outcome.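 How the source made its calls: active means fitted curve reaches 40% activation at or below the top valid concentration, in every replicate test; inconclusive means replicate tests disagree on the call; inactive means the rest, including activity in the opposite direction.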 Not all results are given here. Where a call stands in place of a potency, no number is given. Potency and affinity values are given separately.

The nature of this test: activators raising PGC1a acetylation in cells, dose response, cell-based, cherry-picked samples, set 6 (AID 720513).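 Further: cells made to overexpress flag tagged PGC1a plus GCN5 acetyltransferase by viral infection.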 The following applies: U2OS PGC1a acetylation AlphaLISA, overnight, 0 = neutral, -100 = inhibitor control; series mostly up to 19.5 µM.
With `O=C(Cc1cccc(NC(=O)C2CCCN(C(=O)c3ccccc3)C2)c1)Nc1cccc(C(=O)N2CCOCC2)c1` (stereo unspecified), the compound was called inactive.

For `CCn1cnc2cc(NCc3ccc(N(C)C)cc3)ccc21`, the compound was classed as inactive.

As for `O=C(Cc1cccc(NC(=O)C2CCN(C(=O)c3ccccc3)CC2)c1)Nc1cccc(C(=O)N2CCCCC2)c1`, the compound was called inactive.

`COc1ccc(C(=O)Nc2cc(Cl)ccc2-n2cncn2)c(OC)c1OC`: the result was inactive.

For the compound `Cc1noc(/C=C/N(C)C)c1S(=O)(=O)N(C)CC(=O)NC1CCCCC1`, the result was inactive.

For `CCC(=O)N1C[C@H](C)[C@H](OC)CN(C)C(=O)c2cc(NC(=O)c3cnccn3)ccc2OC[C@@H]1C`, the compound was classed as inactive.

`Cc1nc2ncnn2c(C)c1CCC(=O)N1CCN(c2ccccn2)CC1`: the outcome was inactive.

With `O=C(c1ccccc1-c1ccccc1)N1CCN(c2ccccn2)CC1`, the call was inactive.

With `Cc1ccc(S(=O)(=O)N2CCCC2CNC(=O)c2ccc(F)c(F)c2)cc1` (stereo unspecified), the call was inactive.

Take `COc1ccc(CCNC(=O)C2CCN(C(=O)c3ccc(F)cc3)CC2)cc1OC`: the result was inactive.

As to `COc1cccc(CNC(=O)C(=O)NCCC2CCCCN2S(=O)(=O)c2ccc(C)cc2)c1` (stereo unspecified), the call was inactive.

As to `COc1ccc2nc(N3CCCC(C(=O)NCCCN4CCN(C)CC4)C3)sc2c1` (stereo unspecified), the outcome was inactive.

Regarding `Nc1cc2ccncc2c2ccccc12`, the call was inactive.

In the case of `Cc1cc(Sc2nnc(N)s2)c2ccccc2n1`, the compound was called inactive.

Take `O=c1c2cccnc2n(-c2ccccc2)n1Cc1ccc(Cl)cc1`: the result was inactive.

Turning to `O=C(Nc1ccc(-c2cn3c(n2)SCC3)cc1)c1ccc2ccccc2n1`, the compound was classed as inactive.

On to `COc1ccc(C(=O)Nc2cccc(NC(=O)c3ccc(OC)c(OC)c3)n2)cc1OC`, for which the outcome was inactive.

As to `CCN(CC(=O)Nc1ccccc1OC)C(=O)C1CCC1`, the call was inactive.

Take `CCc1c(C(=O)NC2CCCCC2)[nH]c(C)c1C(C)=O`: the compound was classed as inactive.

On to `CCn1c(C(=O)NC2CCC(C)CC2)cc2sccc21` (stereo unspecified), for which the call was inactive.

As to `CN(Cc1c(F)cccc1Cl)c1nnnn1-c1ccccc1`, the compound was called inactive.

As to `CN(Cc1c(F)cccc1Cl)C(=O)CNC(=O)c1sc2ccccc2c1Cl`, the result was inactive.

Consider `CN(c1cc2c(c3c1ccn3C)C1CCC2C1)C1CCCCC1` (stereo unspecified), for which the call was inactive.

With `CCN(CC)CCNc1nc(-c2ccc(OC)cc2)c(-c2ccc(OC)cc2)s1`, the outcome was inactive.

For `CCCCNC(=O)C1CCN(Cc2ccccn2)CC1`, the result was inactive.

On to `CC1(Cc2cc(Cl)ccc2C(F)(F)F)C(=O)Nc2ccc(S(=O)(=O)NC3CCCCC3)cc21` (stereo unspecified), for which the outcome was inactive.

Regarding `O=S(=O)(/C(=C\c1ccc(C(F)(F)F)cc1)c1nc2ccccc2[nH]1)c1ccccc1`, the compound was classed as inactive.

For the compound `N#C/C(=C(/O)c1cc2ccccc2o1)c1nc2ccccc2s1`, the result was inactive.

With `CC(=O)Nc1cc(OC(C)=O)c2nonc2c1OC(C)=O`, the outcome was inactive.

Turning to `Cc1ccccc1CSc1nnc(-c2ccco2)n1Cc1ccco1`, the result was inactive.

With `COCC(=O)Nc1ccc2c(c1)OC[C@@H](C)N(CCc1ccccc1)C[C@H](C)[C@@H](OC)CN(C)C2=O`, the compound was called inactive.

In the case of `Cc1cccc(-n2c(=O)cc(N3CCN(c4ccc(F)cc4)CC3)[nH]c2=O)c1`, the call was inactive.

In the case of `CC(C)c1nnc(NC(=O)CCS(=O)(=O)c2nc(-c3cccs3)cc(C(F)(F)F)n2)s1`, the compound was called inactive.

On to `COC(=O)c1ccc(CSc2nc3c(cnn3-c3ccc(Cl)cc3)c(=O)[nH]2)o1`, for which the result was inactive.

Turning to `CC(=O)N1CCN(S(=O)(=O)c2cccc(C(=O)Nc3ccc4c(c3)OCO4)c2)CC1`, the compound was classed as inactive.

For the compound `O=C(NCc1ccc2c(c1)OCO2)C1CCN(S(=O)(=O)c2cccs2)CC1`, the outcome was inactive.

Consider `Cc1cc(C)n(-c2nc(O)cc(=O)[nH]2)n1`, for which the outcome was inactive.

Take `C[C@H]1CN([C@@H](C)CO)C(=O)CCCn2nncc2CO[C@@H]1CN(C)C(=O)Nc1ccccc1`: the outcome was inactive.

In the case of `O=C(Cc1ccc(Cl)cc1)Nc1ncccn1`, the call was inactive.

For the compound `NS(=O)(=O)c1cccc(NC(=O)CSc2ccccn2)c1`, the outcome was inactive.

With `CC(C)OC(=O)c1c(F)c(F)c(N2CCOCC2)c(F)c1F`, the result was inactive.

Regarding `Cc1noc(C)c1S(=O)(=O)N(C)C[C@H]1Oc2ccc(NC(=O)Nc3ccccc3)cc2CC(=O)N([C@H](C)CO)C[C@H]1C`, the compound was classed as inactive.

As for `CCC(CC)NC(=O)Cc1ccc(S(=O)(=O)N2CCOCC2)s1`, the compound was called inactive.

Take `O=S(=O)(c1ccc(Br)s1)N1CCN(Cc2ccc3c(c2)OCO3)CC1`: the result was inactive.

For `Cc1cccnc1C(NC(=O)C1CCN(Cc2cn(C)c3ccccc23)CC1)c1ccc(Cl)cc1` (stereo unspecified), the compound was classed as inactive.

For `Cc1c(/C(O)=C2\C(=O)C(=O)N(CCCN(C)C)C2c2ccccc2)cnn1-c1ccccc1` (stereo unspecified), the result was inactive.

For `CC1CN(c2oc(-c3cccs3)nc2C#N)CC(C)O1` (stereo unspecified), the outcome was inactive.

Consider `COc1ccc(C2=NOC(C(=O)Nc3cccnc3)C2)cc1` (stereo unspecified), for which the compound was classed as inactive.

For the compound `Cc1ccc(CNC(=O)c2ccc(CS(=O)(=O)c3ccccc3)o2)cc1`, the compound was classed as inactive.

For the compound `O=C(c1cccc(F)c1)N1CCN(C(=O)c2cc(-c3ccc(Cl)cc3Cl)on2)CC1`, the compound was called inactive.

`C[C@H](CO)N1C[C@H](C)[C@@H](CN(C)CC2CCOCC2)Oc2ncc(Br)cc2C1=O`: the result was inactive.

`O=c1c(Cl)c(NCCCO)cnn1-c1nc2ccccc2[nH]1`: the compound was classed as inactive.

On to `COc1ccc(C(=O)Sc2nncc3ccccc23)cc1`, for which the compound was called inactive.

As for `Brc1ccc2ncnc(NCc3ccccc3)c2c1`, the compound was classed as inactive.

On to `CC(=O)Nc1ccc(Oc2sc(C(=O)c3ccccc3)c(N)c2C#N)cc1`, for which the outcome was inactive.

For the compound `COc1ccc(NC(=O)CN(C)C(=O)CCNC(=O)c2ccccc2OC)cc1`, the compound was classed as inactive.

As to `COc1ccc(Nc2ccnc3ccccc23)cc1`, the outcome was inactive.

Consider `c1ccc(CNc2ncnc3nc[nH]c23)cc1`, for which the outcome was inactive.

With `Nc1nn(-c2ccccc2)nc1C(=O)OCc1ccccc1`, the result was inactive.

Turning to `N#Cc1c(-c2cccc(Br)c2)cc(-c2ccco2)[nH]c1=O`, the compound was classed as inactive.

As for `COCc1ccc(CN2CCC(n3nccc3NC(=O)c3ccc4c(c3)OCO4)CC2)o1`, the call was inactive.

For `CSCC(=O)N1CCCC(CO)(Cc2ccccc2C)C1` (stereo unspecified), the call was inactive.

For the compound `CO[C@H]1CN(C)C(=O)c2cc(NS(C)(=O)=O)ccc2OC[C@H](C)N(C(=O)NC(C)C)C[C@@H]1C`, the outcome was inactive.

Take `Cc1ccc(Nc2nc(C)cc(C)c2C(N)=O)c(C)c1`: the compound was called inactive.

On to `O=c1[nH]nc(-c2ccc(NCCCO)c([N+](=O)[O-])c2)c2ccccc12`, for which the outcome was inactive.

`O=C(/C=C/c1ccc(N2CCCCC2)c([N+](=O)[O-])c1)c1ccc(O)cc1`: the outcome was inactive.

Take `Cc1ccc(NC(=O)C2C(c3ccccc3)C2(Cl)Cl)c(C)c1` (stereo unspecified): the result was inactive.

For the compound `CCOc1ccc2nnc(-c3ccc(Br)cc3)n2n1`, the call was inactive.

On to `CS(=O)(=O)Nc1ccc2c(c1)[C@@H]1C[C@H](CC(=O)N3CCc4ccccc4C3)O[C@@H](CO)[C@@H]1O2`, for which the compound was called inactive.

As to `Nc1ncc([N+](=O)[O-])c(N2CCCCCC2)n1`, the call was inactive.

As for `CCNC(=O)NC(=O)COc1ccccc1C#N`, the outcome was inactive.

In the case of `O=C1c2ccccc2-[n+]2ccc3c([nH]c4ccccc43)c21`, the outcome was inactive.

Take `Cc1[nH]c(=O)[nH]c(=O)c1S(=O)(=O)Nc1ccc(F)c(Cl)c1`: the compound was called inactive.

`CCn1c(SCC(=O)Nc2ccc(OC)c(OC)c2)nnc1-c1cccs1`: the result was inactive.

On to `CCc1ccc(NC(=O)CSc2nnc(-c3cnccn3)n2Cc2ccco2)cc1`, for which the compound was called inactive.

For `COCC(=O)OCC(=O)Nc1cc(C(C)(C)C)nn1-c1ccccc1`, the call was inactive.

For `CN1[C@@H]2CC(OC(=O)[C@H](CO)c3ccccc3)C[C@H]1[C@@H]1O[C@@H]12` (stereo partly specified), the compound was called inactive.

`CCOC(=O)C1CN(S(=O)(=O)c2ccc(C)cc2)c2cc(S(=O)(=O)CC)ccc2O1` (stereo unspecified): the compound was classed as inactive.

As to `CCOC(=O)C1CN(S(=O)(=O)c2ccccc2)c2cc(S(=O)(=O)CC)ccc2O1` (stereo unspecified), the outcome was inactive.

For `Cc1cc2nc(/C=C/c3cccnc3)[nH]c2cc1C`, the compound was called inactive.

For the compound `COc1ccc(C2c3[nH]c4ccccc4c3C[C@H]3C(=O)N(c4ccccc4C(=O)N4CCC[C@@H]4C(=O)O)C(=O)N23)cc1` (stereo partly specified), the compound was called inactive.

Turning to `O=C(CCC1CCN(Cc2ccccc2Cl)CC1)NC1CC1`, the compound was called inactive.

As to `CC(=O)NC1CCN(CC(=O)Nc2nccs2)CC1`, the call was inactive.

With `Cc1ccccc1Oc1cc(-n2ncc(Cl)c(Cl)c2=O)ncn1`, the result was inactive.

Consider `O=C(Cc1ccccc1)Nc1ccc(Cl)cn1`, for which the call was inactive.

Consider `CC(C)(C)NC(=O)Cn1nnc(-c2ccccc2NC(=O)c2ccco2)n1`, for which the compound was called inactive.

Turning to `Cc1noc(C)c1NC(=O)Nc1ccc2c(c1)C(=O)N([C@@H](C)CO)C[C@@H](C)[C@@H](CN(C)CC1CCCCC1)OCCCC[C@H](C)O2`, the compound was classed as inactive.

As to `COc1cc(CN2CCN(Cc3ccccc3C(F)(F)F)CC2)cc(OC)c1OC`, the compound was classed as inactive.

In the case of `COc1ccccc1CN1C[C@@H]2C[C@@H](c3cccc(C)n3)N3CCC[C@@]23C1=O`, the outcome was inactive.

In the case of `Cc1nc(C(C)N(C)Cc2nc(-c3ccc4c(c3)OCO4)no2)c(C)s1` (stereo unspecified), the compound was called inactive.

On to `CC(=O)c1cccc(NC(=O)Nc2cccnc2)c1`, for which the call was inactive.

Take `C#CC(CC)(CC)NC(=O)c1ccc(Br)s1`: the compound was called inactive.

`CC(NC(=O)Nc1cccnc1)(C(F)(F)F)C(F)(F)F`: the compound was called inactive.

For the compound `COc1ccccc1C#Cc1ccc2c(c1)O[C@@H](CN(C)Cc1cccnc1)[C@H](C)CN([C@H](C)CO)S2(=O)=O`, the compound was called inactive.

Regarding `OC(c1cc(C(F)(F)F)nc2c(C(F)(F)F)cccc12)C1CCCCN1` (stereo unspecified), the result was inactive.

For the compound `Cc1ccc(-c2cnc3c(c2)C(=O)N([C@H](C)CO)C[C@H](C)[C@@H](CN(C)C)O3)cc1`, the call was inactive.

For the compound `C[C@@H](C(=O)Nc1cc(C(F)(F)F)ccc1N1CCOCC1)N1C(=O)C2CC=CCC2C1=O` (stereo partly specified), the compound was classed as inactive.

As to `C[C@@H]1CCCCO[C@H](CN(C)Cc2ccc(Cl)c(Cl)c2)[C@H](C)CN([C@@H](C)CO)C(=O)c2cc(NC(=O)Nc3ccc(F)cc3)ccc2O1`, the result was inactive.

As to `CCCCn1c(SCC(=O)NCc2ccc3c(c2)OCO3)nnc1C(CC)N(C)C` (stereo unspecified), the compound was classed as inactive.

As to `COc1cc2cc(C)c3nnc(SCC(=O)Nc4cc(C)on4)n3c2cc1OC`, the call was inactive.

For `Cc1nc2ccccn2c1C(=O)/C=C/c1ccc(F)cc1`, the result was inactive.
